# From PubChem BioAssay (EPA / NIEHS)
# Results filed as inconclusive are left out. The source made the active and inactive calls. The calls were made as follows, unless noted: active = hit-call score of the fitted dose curve at least 0.9, where 1 is the maximum; inactive = score below 0.9.
# How the values were obtained:
# [1] = read-out: Interleukin-1 alpha (IL1a), IL1A (gene 3552); experiment: BSK_BE3C_IL1a: BioMAP Diversity Plus: BE3C Assay for Interleukin-1 alpha (IL1a) Biomarker Activity (AID 2283016); conditions: primary human bronchial epithelial cells; actives raise or lower the signal
# Method in brief: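 Measured in human lung primary bronchial epithelial cells: IL-1a by ELISA at 24 h after dosing, with bidirectional fitting against DMSO.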
# [2] = read-out: Monocyte Chemoattractant Protein-1 (MCP1), CCL2 (gene 6347); experiment: BSK_3C_MCP1: BioMAP Diversity Plus: 3C Assay for Monocyte Chemoattractant Protein-1 (MCP1) Biomarker Activity (AID 2283017); conditions: primary human endothelial cells (HUVEC); actives raise or lower the signal
# Method in brief: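 HUVEC, 3C system; 24 h chemical exposure; MCP-1 by ELISA; bidirectional curve fit vs DMSO baseline.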
# [3] = read-out: Human Leukocyte Antigen - DR isotype (HLADR), HLA-DRA (gene 3122); experiment: BSK_3C_HLADR: BioMAP Diversity Plus: 3C Assay for Human Leukocyte Antigen - DR isotype (HLADR) Biomarker Activity (AID 2283019); conditions: primary human endothelial cells (HUVEC); actives raise or lower the signal;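 as to outcome: ELISA of cell-surface HLA-DR on HUVEC 24 h after dosing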
# Method in brief: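 HUVEC, 3C stimulation, 24 h post-dose; HLA-DR by ELISA; bidirectional curve fit vs DMSO baseline; gain or loss of signal scored.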
# [4] = biological target: Retinoic acid receptor RXR-alpha (Homo sapiens) (UniProt P19793); experiment: ATG_RXRa_TRANS: Attagene TRANS-FACTORIAL HepG2 Assay for human Retinoid X Receptor alpha (RXRa) (AID 2283012; active = hit-call score of the fitted dose curve at least 0.9, where 1 is the maximum)
# Method in brief: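 Chimeric NR-GAL4 trans-activation in HepG2, 24 h treatment; reporter transcripts quantified by fluorescence on capillary electrophoresis, analysed for upward change from DMSO.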
# [5] = biological target: human Retinoid X Receptor beta (RXRb), RXRB (gene 6257) (UniProt P28702); experiment: ATG_RXRb_TRANS: Attagene TRANS-FACTORIAL HepG2 Assay for human Retinoid X Receptor beta (RXRb) (AID 2283013; active = hit-call score of the fitted dose curve at least 0.9, where 1 is the maximum)
# Method in brief: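 After a 24 h incubation with test chemical, transfected HepG2 cells carrying NR-Gal4 fusions and GAL4-UAS reporter transcription units yield RNA whose reporter cDNA is FAM-labelled, HpaI-cut and sized by capillary electrophoresis; increases over DMSO are scored.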
# [6] = read-out: E-selectin (Homo sapiens) (UniProt P16581); experiment: BSK_3C_Eselectin: BioMAP Diversity Plus: 3C Assay for Eselectin Biomarker Activity (AID 2283015); conditions: primary human endothelial cells (HUVEC); actives raise or lower the signal;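 also: cell surface E-selectin protein quantified by ELISA 24 h after dosing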
# Method in brief: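 HUVEC, 3C stimulation; compound exposure 24 h; E-selectin by ELISA; gain- or loss-of-signal fitted bidirectionally vs DMSO baseline.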
# [7] = read-out: Monocyte Chemoattractant Protein-1 (MCP1), CCL2 (gene 6347); experiment: BSK_4H_MCP1: BioMAP Diversity Plus: 4H Assay for Monocyte Chemoattractant Protein-1 (MCP1) Biomarker Activity (AID 2283018); conditions: primary human endothelial cells (HUVEC); actives raise or lower the signal
# Method in brief: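 Primary human umbilical vein endothelium is exposed to chemical for 24 h before MCP-1 is assayed by ELISA. Concentration-response fitted bidirectionally relative to DMSO.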
# [8] = biological target: human Thyroid Receptor alpha (THRa1), THRA (gene 7067) (UniProt P10827); experiment: ATG_THRa1_TRANS: Attagene TRANS-FACTORIAL HepG2 Assay for human Thyroid Receptor alpha (THRa1) (AID 2283014; active = hit-call score of the fitted dose curve at least 0.9, where 1 is the maximum)
# Method in brief: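 Transient HepG2 transfection, NR-Gal4 chimera driving GAL4-UAS reporters; 24 h compound exposure; total RNA, oligo(dT) RT, PCR, fluorescent primer extension, capillary electrophoresis. Upward direction vs DMSO control.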
# Chain of Retinoic acid receptor RXR-alpha (Homo sapiens) (P19793 whole entry, looked up, the tested form may be a part): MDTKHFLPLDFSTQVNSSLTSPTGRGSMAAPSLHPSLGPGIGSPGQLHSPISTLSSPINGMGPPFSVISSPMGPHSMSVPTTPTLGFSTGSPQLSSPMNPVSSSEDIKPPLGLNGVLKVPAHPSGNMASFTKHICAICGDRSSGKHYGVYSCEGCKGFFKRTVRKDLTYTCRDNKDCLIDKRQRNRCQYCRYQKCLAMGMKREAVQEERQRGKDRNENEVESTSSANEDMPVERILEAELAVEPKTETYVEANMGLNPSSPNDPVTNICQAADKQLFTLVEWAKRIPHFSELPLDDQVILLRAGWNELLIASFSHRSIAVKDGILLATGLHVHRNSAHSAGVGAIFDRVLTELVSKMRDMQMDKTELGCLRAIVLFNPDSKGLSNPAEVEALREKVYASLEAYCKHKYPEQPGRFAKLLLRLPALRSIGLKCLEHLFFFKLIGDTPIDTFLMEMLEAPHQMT
# Chain of E-selectin (Homo sapiens) (P16581 whole entry, looked up): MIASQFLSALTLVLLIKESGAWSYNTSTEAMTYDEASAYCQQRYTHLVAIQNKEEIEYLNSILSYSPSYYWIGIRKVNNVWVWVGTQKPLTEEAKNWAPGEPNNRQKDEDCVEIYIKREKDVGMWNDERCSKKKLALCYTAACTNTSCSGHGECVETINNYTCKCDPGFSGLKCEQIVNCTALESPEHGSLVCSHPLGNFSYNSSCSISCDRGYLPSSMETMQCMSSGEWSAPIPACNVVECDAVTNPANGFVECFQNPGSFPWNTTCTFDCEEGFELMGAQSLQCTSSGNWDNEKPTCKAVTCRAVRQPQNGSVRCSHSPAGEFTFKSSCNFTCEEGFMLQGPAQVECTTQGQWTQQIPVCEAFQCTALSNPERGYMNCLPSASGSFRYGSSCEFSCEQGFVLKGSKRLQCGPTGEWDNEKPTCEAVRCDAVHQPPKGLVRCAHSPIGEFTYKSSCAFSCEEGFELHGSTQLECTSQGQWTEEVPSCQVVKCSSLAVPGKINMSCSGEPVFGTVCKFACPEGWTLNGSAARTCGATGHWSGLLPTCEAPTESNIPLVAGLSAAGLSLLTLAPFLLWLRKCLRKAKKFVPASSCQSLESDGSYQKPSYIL
# Chain of human Thyroid Receptor alpha (THRa1), THRA (gene 7067) (P10827 whole entry, looked up, the tested form may be a part): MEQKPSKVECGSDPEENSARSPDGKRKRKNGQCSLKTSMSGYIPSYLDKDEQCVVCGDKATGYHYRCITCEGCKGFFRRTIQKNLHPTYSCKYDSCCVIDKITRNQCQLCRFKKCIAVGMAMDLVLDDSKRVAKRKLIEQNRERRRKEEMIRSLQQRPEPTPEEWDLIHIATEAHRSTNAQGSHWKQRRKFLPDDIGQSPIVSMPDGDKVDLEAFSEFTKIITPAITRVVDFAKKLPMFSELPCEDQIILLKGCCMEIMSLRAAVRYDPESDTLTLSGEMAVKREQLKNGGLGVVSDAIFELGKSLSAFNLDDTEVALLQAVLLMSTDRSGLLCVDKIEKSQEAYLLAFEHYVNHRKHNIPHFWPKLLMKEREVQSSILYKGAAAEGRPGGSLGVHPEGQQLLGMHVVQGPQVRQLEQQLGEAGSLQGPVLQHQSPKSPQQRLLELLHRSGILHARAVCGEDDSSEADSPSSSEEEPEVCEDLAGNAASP
# Chain of human Retinoid X Receptor beta (RXRb), RXRB (gene 6257) (P28702 whole entry, looked up, the tested form may be a part): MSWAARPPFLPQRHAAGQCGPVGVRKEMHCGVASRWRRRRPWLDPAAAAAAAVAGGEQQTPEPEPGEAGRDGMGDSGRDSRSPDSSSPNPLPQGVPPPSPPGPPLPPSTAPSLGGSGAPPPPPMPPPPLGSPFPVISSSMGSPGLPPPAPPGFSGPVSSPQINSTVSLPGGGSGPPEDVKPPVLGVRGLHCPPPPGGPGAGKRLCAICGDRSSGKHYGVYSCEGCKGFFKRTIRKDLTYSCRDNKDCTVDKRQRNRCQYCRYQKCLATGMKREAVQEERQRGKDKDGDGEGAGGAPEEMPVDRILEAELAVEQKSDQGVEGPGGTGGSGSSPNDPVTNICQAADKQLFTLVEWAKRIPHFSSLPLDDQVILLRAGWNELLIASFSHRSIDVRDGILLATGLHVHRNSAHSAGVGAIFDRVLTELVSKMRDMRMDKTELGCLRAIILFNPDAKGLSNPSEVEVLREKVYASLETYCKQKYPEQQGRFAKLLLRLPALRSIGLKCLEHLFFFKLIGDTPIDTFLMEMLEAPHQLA
smiles,measurement,setting,value
COc1ccc(S(=O)(=O)N2C(=O)[C@@](c3ccccc3OC)(N3C[C@H](O)C[C@H]3C(=O)N(C)C)c3cc(Cl)ccc32)c(OC)c1,outcome,[1],inactive
same,AC50,[2],20 µM (active)
same,AC50,[3],32.6 µM (active)
CC(C)(C)c1cc(O)c(C(C)(C)C)cc1O,AC50,[4],60.2 µM (active)
same,AC50,[5],59.4 µM (active)
same,outcome,[6],inactive
same,outcome,[1],inactive
same,outcome,[2],inactive
same,AC50,[7],2.88 µM (active)
same,AC50,[3],9 µM (active)
CCCCCCCCCCCCCCCC,outcome,[4],inactive
same,outcome,[8],inactive
same,outcome,[6],inactive
same,outcome,[1],inactive
same,outcome,[2],inactive
same,outcome,[7],inactive
same,outcome,[3],inactive
Cc1ccc(C)c(C)c1,outcome,[4],inactive
same,outcome,[1],inactive
same,outcome,[2],inactive
same,outcome,[3],inactive
